Compounds without any hit were thinned out: in the full panel of roughly 83,000, 20% have a hit.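 Method: cells in 96-well plates; compound added at one concentration; 48 h incubation; percent growth measured; values under 10 scored active.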 The source made the active and inactive calls.
Tests used:
Assay in all cases: NCI-60 one-dose screen, 48 h (100 = growth as untreated, 0 = no growth, -100 = all killed)
Settings in all cases: 10 µM unless noted
NCI-H23 lung = tested on: NCI-H23 lung
NCI-H226 lung = tested on: NCI-H226 lung
NCI-H322M lung = tested on: NCI-H322M lung
HOP-62 NSCLC = tested on: HOP-62 NSCLC
NCI-H460 lung = tested on: NCI-H460 lung
HOP-92 NSCLC = tested on: HOP-92 NSCLC
NCI-H522 lung = tested on: NCI-H522 lung
A549/ATCC NSCLC = tested on: A549/ATCC NSCLC
786-0 renal = tested on: 786-0 renal
COLO 205 colon = tested on: COLO 205 colon

Measured: growth

Clc1ccc(C2CC(c3cccc(Nc4ccncc4)c3)=NN2c2ccc(Cl)cc2)cc1 (stereo not given)
active: HOP-62 NSCLC -44.4% | NCI-H460 lung -81% | NCI-H522 lung -44% | A549/ATCC NSCLC 9.48% | 786-0 renal -71.7% | COLO 205 colon -61.5%
inactive: NCI-H23 lung 47.7% | NCI-H226 lung 91.9% | NCI-H322M lung 54.9% | HOP-92 NSCLC 46.3%

Cc1cccc(C)c1-c1cc(Cc2ccc(Cl)cc2)c(=O)[nH]n1
inactive: NCI-H23 lung 84.9% | NCI-H226 lung 97.3% | NCI-H322M lung 111% | HOP-62 NSCLC 99.4% | NCI-H460 lung 109% | HOP-92 NSCLC 78.6% | NCI-H522 lung 95.3% | A549/ATCC NSCLC 37% | 786-0 renal 104% | COLO 205 colon 108%

Cc1ccc2[nH]c(=S)n(-c3ccc(S(=O)(=O)Nc4ccc(Cl)nn4)cc3)c(=O)c2c1
inactive: NCI-H23 lung 101% | NCI-H226 lung 98.9% | NCI-H322M lung 110% | HOP-62 NSCLC 104% | NCI-H460 lung 104% | HOP-92 NSCLC 104% | NCI-H522 lung 92.5% | A549/ATCC NSCLC 103% | 786-0 renal 60.7% | COLO 205 colon 110%

COc1cc2nc(-c3ccc(C(F)(F)F)cc3)cc(OCCN3CCC(O)CC3)c2cc1OC
inactive: NCI-H23 lung 88.9% | NCI-H226 lung 56.3% | NCI-H322M lung 68.8% | HOP-62 NSCLC 67.8% | NCI-H460 lung 44.5% | HOP-92 NSCLC 71.2% | NCI-H522 lung 79.6% | A549/ATCC NSCLC 79.2% | 786-0 renal 78.7% | COLO 205 colon 35.7%

Cc1[nH]n(-c2cccc(Cl)c2)c(=O)c1/C=C1\C=Nc2ccc(Br)cc21
inactive: NCI-H23 lung 31.7% | NCI-H226 lung 69.1% | NCI-H322M lung 54.9% | NCI-H522 lung 29.2%
active: HOP-62 NSCLC -16.4% | NCI-H460 lung -72.9% | HOP-92 NSCLC -16.9% | A549/ATCC NSCLC -8.71% | 786-0 renal -4.37% | COLO 205 colon 7.07%

O=C(O)c1ccc[n+](CC(=O)N2CCN(c3cc4c(cc3F)c(=O)c(C(=O)O)cn4C3CC3)CC2)c1
inactive: NCI-H23 lung 87.7% | NCI-H226 lung 93.7% | NCI-H322M lung 103% | HOP-62 NSCLC 105% | NCI-H460 lung 95.6% | HOP-92 NSCLC 109% | A549/ATCC NSCLC 106% | 786-0 renal 58.9% | COLO 205 colon 45.4%
active: NCI-H522 lung -86.6%

Nc1ccccc1NC(=O)c1ccc(CN2CCC/C(=C\c3cccc(Cl)c3)C2=O)cc1
active: NCI-H460 lung 7.66% | NCI-H522 lung -32% | COLO 205 colon -51.8%
inactive: NCI-H23 lung 21.1% | NCI-H226 lung 40% | NCI-H322M lung 40.8% | HOP-62 NSCLC 19% | HOP-92 NSCLC 44.1% | A549/ATCC NSCLC 33% | 786-0 renal 14.2%

CC1CCN(C(=O)OCc2nc3nc(Cl)nc(N4CCOCC4)c3[nH]2)CC1
inactive: NCI-H322M lung 68% | HOP-62 NSCLC 46.4% | NCI-H460 lung 10.5%
active: NCI-H23 lung 8.48% | NCI-H226 lung -73.7% | HOP-92 NSCLC -48.8% | NCI-H522 lung -67.8% | A549/ATCC NSCLC 6.08% | 786-0 renal -79.8% | COLO 205 colon -86.6%

CN(C)c1ccc(-c2c(C#N)c(N)n3nc(N)c(C#N)c3c2C#N)cc1
inactive: NCI-H23 lung 96.9% | NCI-H226 lung 86% | NCI-H322M lung 82% | HOP-62 NSCLC 57.8% | NCI-H460 lung 70.1% | HOP-92 NSCLC 60.1% | NCI-H522 lung 82.7% | A549/ATCC NSCLC 73.6% | 786-0 renal 93.1% | COLO 205 colon 75.4%

O=C(N/N=C/c1cccnc1)c1ccccc1Nc1cccc(C(F)(F)F)c1
inactive: NCI-H23 lung 94.2% | NCI-H226 lung 109% | NCI-H322M lung 85.6% | HOP-62 NSCLC 77.5% | NCI-H460 lung 102% | HOP-92 NSCLC 72% | NCI-H522 lung 81.8% | A549/ATCC NSCLC 42.4% | 786-0 renal 83.7% | COLO 205 colon 105%

O=C(Nc1ccc2ncnc(Nc3ccc(Oc4cccc(F)c4)c(Cl)c3)c2c1)c1ccc(CNCCO)cc1
inactive: NCI-H23 lung 73.7% | NCI-H226 lung 91.6% | NCI-H322M lung 39.9% | HOP-62 NSCLC 54.7% | HOP-92 NSCLC 62.5% | NCI-H522 lung 26.9% | A549/ATCC NSCLC 48.6%
active: NCI-H460 lung -61.4% | 786-0 renal -4.01% | COLO 205 colon -54.5%

O=C(Nc1ccccc1)Oc1ccccc1-c1ccccc1
inactive: NCI-H23 lung 97.7% | NCI-H226 lung 93.3% | NCI-H322M lung 105% | HOP-62 NSCLC 74.9% | NCI-H460 lung 99.7% | HOP-92 NSCLC 94.7% | NCI-H522 lung 83.7% | A549/ATCC NSCLC 73.8% | 786-0 renal 93.5% | COLO 205 colon 96%
